Laboratory results taken from the supplement of paper PMC13380429.

Test system: Vero E6 infected with SARS-CoV-2
Assay: inhibition of SARS-CoV-2 cytopathic effect; higher = more antiviral protection, active = above 15
Conditions: 48 h

Measured: inhibition of SARS-CoV-2 cytopathic effect

[O-][n+]1cccc(CO)c1 [mepiroxol]
inactive: 1 nM 0.82% | 8.33 nM -0.73% | 100 nM 2.65% | 833.33 nM -0.59% | 10000 nM 2.31%

CN1C(=O)CCS(=O)(=O)C1c1ccc(Cl)cc1 (stereo not given) [chlormezanone]
inactive: 1 nM -2.2% | 8.33 nM -0.15% | 100 nM 0.74% | 833.33 nM 0.68% | 10000 nM 1.19%

O=c1[nH]cc(F)c(=O)[nH]1 [5-fluorouracil]
inactive: 1 nM 0.75% | 8.33 nM 1.63% | 100 nM 1.29% | 833.33 nM 0.37% | 10000 nM 1.52%

N#CCCCSC(=N)N [kevetrin]
inactive: 1 nM -0.54% | 8.33 nM -2.73% | 100 nM -3.7% | 833.33 nM -3.14% | 10000 nM -0.14%

C=CC(=O)Nc1cccc(Oc2nc(Nc3ccc(N4CCN(C)CC4)cc3)ncc2Cl)c1
inactive: 1 nM -1.99% | 8.33 nM 1.76% | 100 nM -2.31% | 833.33 nM -12.8% | 10000 nM -1.76%

O=C(O)CCn1c2c(c3ccccc31)C[C@H](NS(=O)(=O)c1ccc(F)cc1)CC2 [ramatroban]
inactive: 1 nM -0.49% | 8.33 nM 0.09% | 100 nM 0.01% | 833.33 nM 0.06% | 10000 nM 2.02%

O=C(Nc1c[nH]nc1-c1nc2ccc(CN3CCOCC3)cc2[nH]1)NC1CC1
inactive: 1 nM 0.02% | 8.33 nM -0.1% | 100 nM 0.35% | 833.33 nM 0.87% | 10000 nM -5.1%

OCCN1CCN(CCCN2c3ccccc3Sc3ccc(Cl)cc32)CC1 [perphenazine]
inactive: 1 nM 1.39% | 8.33 nM 1.94% | 100 nM 0.83% | 833.33 nM -2.86% | 10000 nM 2.67%

COc1cc(Br)c(S(=O)(=O)Nc2ccc(Cl)c(O[C@@H]3CCN(C)C3)c2)cc1OC
inactive: 1 nM 1.45% | 8.33 nM 1.7% | 100 nM -0.06% | 833.33 nM -0.33% | 10000 nM -0.58%

C[n+]1cc2c3c(ccc2c2ccc4cc5c(cc4c21)OCO5)OCO3 [sanguinarium-chloride]
inactive: 1 nM 0.27% | 8.33 nM 0.22% | 100 nM -1.52% | 833.33 nM 2.52% | 10000 nM -25.4%

CN[C@@H]1[C@H](O)[C@H](NC)[C@H]2O[C@@]3(O)C(=O)C[C@@H](C)O[C@H]3O[C@@H]2[C@H]1O [spectinomycin]
inactive: 1 nM 1.83% | 8.33 nM 2% | 100 nM 1.36% | 833.33 nM 4.54% | 10000 nM 3.59%

O=C(CCc1ccc(O)cc1)c1c(O)cc(O)cc1O [phloretin]
inactive: 1 nM -0.18% | 8.33 nM -0.18% | 100 nM 6.09% | 833.33 nM -0.49% | 10000 nM -1.02%

CCOC(=O)C1=C(COCCN)NC(C)=C(C(=O)OC)C1c1ccccc1Cl (stereo not given) [amlodipine]
inactive: 1 nM 0.58% | 8.33 nM -0.7% | 100 nM 1.37% | 833.33 nM -2.2% | 10000 nM 1.18%

C/C=C(/C)C(=O)O[C@H]1[C@H](OC(C)=O)[C@@]2(CO)C(CC1(C)C)C1=CCC3[C@@]4(C)CCC(O[C@@H]5O[C@H](C(=O)O)[C@@H](O[C@@H]6O[C@H](CO)[C@@H](O)[C@H](O)[C@H]6O)[C@H](O)[C@H]5O[C@@H]5O[C@H](CO)[C@@H](O)[C@H](O)[C@H]5O)[C@](C)(CO)C4CC[C@@]3(C)[C@]1(C)C[C@H]2O.C/C=C(\C)C(=O)O[C@H]1[C@H](OC(C)=O)[C@@]2(CO)C(CC1(C)C)C1=CCC3[C@@]4(C)CCC(O[C@@H]5O[C@H](C(=O)O)[C@@H](O[C@@H]6O[C@H](CO)[C@@H](O)[C@H](O)[C@H]6O)[C@H](O)[C@H]5O[C@@H]5O[C@H](CO)[C@@H](O)[C@H](O)[C@H]5O)[C@](C)(CO)C4CC[C@@]3(C)[C@]1(C)C[C@H]2O (stereo not given in full) [escin]
inactive: 1 nM -2.05% | 8.33 nM -1.77% | 100 nM -0.38% | 833.33 nM -4.84% | 10000 nM -27.8%

CC(=O)Nc1ccc(O)cc1 [paracetamol]
inactive: 1 nM -0.44% | 8.33 nM 1.77% | 100 nM -0.22% | 833.33 nM 0.33% | 10000 nM -2.2%

CN1[C@@H]2CC[C@H]1C[C@@H](OC1c3ccccc3CCc3ccccc31)C2 [deptropine]
inactive: 1 nM 0.19% | 8.33 nM 0.38% | 100 nM 1.32% | 833.33 nM -0.87% | 10000 nM 12.7%

CC(C)c1ccc2c(c1)CC[C@H]1[C@](C)(CN)CCC[C@]21C [lylamine]
inactive: 1 nM -2.24% | 8.33 nM 0.4% | 100 nM 0.03% | 833.33 nM -2.43% | 10000 nM -18.1%

C[C@H](NC[C@H](O)CP(=O)(O)CC1CCCCC1)c1ccc(Cl)c(Cl)c1
inactive: 1 nM 0.9% | 8.33 nM -0.56% | 100 nM -1.52% | 833.33 nM 0.84% | 10000 nM 0.91%

CC1=C(/C=C/C(C)=C/C=C/C(C)=C/C=C/C=C(C)/C=C/C=C(C)/C=C/C2=C(C)C(=O)[C@@H](O)CC2(C)C)C(C)(C)C[C@H](O)C1=O [astaxanthin]
inactive: 1 nM -9.22% | 8.33 nM -11% | 100 nM -9.1% | 833.33 nM -8.76% | 10000 nM -11.5%

Cn1cnnc1Sc1c([N+](=O)[O-])ncn1C
inactive: 1 nM 3.11% | 8.33 nM 1.9% | 100 nM 2.13% | 833.33 nM 5% | 10000 nM 2.84%

CN(CCc1ccc(Cl)c(Cl)c1)CCN1CCCC1
inactive: 1 nM -1.5% | 8.33 nM -0.54% | 100 nM 2% | 833.33 nM 3.84% | 10000 nM -1.25%

O=C(/C=C/c1ccc2ccccc2n1)c1ccncc1
inactive: 1 nM -4.3% | 8.33 nM -0.71% | 100 nM -2.06% | 833.33 nM -1.46% | 10000 nM -3.51%

CCC1(C2=NCCN2)Cc2ccccc2O1 (stereo not given) [efaroxan]
inactive: 1 nM -0.76% | 8.33 nM -1.17% | 100 nM -0.66% | 833.33 nM -2.93% | 10000 nM -3.79%

CC(CC(C(N)=O)(c1ccccc1)c1ccccc1)N(C)C (stereo not given) [aminopentamide]
inactive: 1 nM -1.11% | 8.33 nM -1.56% | 100 nM -1.71% | 833.33 nM 0.24% | 10000 nM -0.57%

O=C1c2ccc(Nc3ccc(F)cc3F)cc2CCc2ccc(OC[C@H](O)CO)cc21 [skepinone-L]
inactive: 1 nM -0.76% | 8.33 nM -3.41% | 100 nM -5.13% | 833.33 nM -8.06% | 10000 nM -9.5%

CCOC(=O)Nc1ccc(NCc2c(C)cc(C)cc2C)cc1N
inactive: 1 nM 0.63% | 8.33 nM 1.07% | 100 nM -0.41% | 833.33 nM -0.67% | 10000 nM 2.16%

O=C(Nc1ccncc1)C(=O)c1cn(Cc2ccc(Cl)cc2)c2ccccc12 [indibulin]
inactive: 1 nM 1.08% | 8.33 nM 1.94% | 100 nM 0.77% | 833.33 nM 0.68% | 10000 nM -6.21%

CC(C)(C)c1cc(C(C)(C)C)c2c(c1)C(O)(C(F)(F)F)C(=O)O2 (racemic)
inactive: 1 nM 5.52% | 8.33 nM 2.66% | 100 nM 4.61% | 833.33 nM -0.2% | 10000 nM -1.15%

CCn1ccnc1CC1COc2ccccc2O1 (stereo not given) [imiloxan]
inactive: 1 nM 2% | 8.33 nM -0.87% | 100 nM -0.32% | 833.33 nM 4.69% | 10000 nM -0.13%

CC1(C)CC[C@]2(C(=O)O)CC[C@]3(C)C(=CC[C@@H]4[C@@]5(C)CC[C@H](O)C(C)(C)[C@@H]5CC[C@]43C)[C@@H]2C1 [oleanolic-acid]
inactive: 1 nM -0.65% | 8.33 nM -0.09% | 100 nM 0.47% | 833.33 nM -0.94% | 10000 nM -0.53%

CC(=O)Nc1ccc(OC(C)=O)cc1 [diacetamate]
inactive: 1 nM -0.51% | 8.33 nM 0.65% | 100 nM 3.04% | 833.33 nM 0.82% | 10000 nM 2.03%

N=C(N)c1ccc(-c2ccc(-c3ccc(C(=N)N)cc3)o2)cc1 [furamidine]
inactive: 1 nM -2.49% | 8.33 nM 0.26% | 100 nM -3.62% | 833.33 nM 0.94% | 10000 nM 2.72%

Oc1c(Br)cc(Br)c2cccnc12 [broxyquinoline]
inactive: 1 nM -1.46% | 8.33 nM 2.01% | 100 nM -2.42% | 833.33 nM -2.35% | 10000 nM -5.91%

COc1ccc(-c2nc(C(=O)N3CCN(C)CC3)sc2-c2ccc(OC)cc2)cc1
inactive: 1 nM -2.34% | 8.33 nM -0.77% | 100 nM -0.57% | 833.33 nM -2.37% | 10000 nM 0.19%

CC1(C)OC[C@@H](COC(=O)CCc2ccc(OC[C@@H](O)CNCCNC(=O)N3CCOCC3)cc2)O1 [landiolol]
inactive: 1 nM -7.81% | 8.33 nM -4.59% | 100 nM -1.18% | 833.33 nM -1.43% | 10000 nM -1.67%

CCC1(CC)C(=O)C=CNC1=O [pyrithyldione]
inactive: 1 nM 1.54% | 8.33 nM 0.58% | 100 nM -3.23% | 833.33 nM -6.45% | 10000 nM -4.46%

CCCCNC(=O)NS(=O)(=O)c1ccc(C)cc1 [tolbutamide]
inactive: 1 nM 0.11% | 8.33 nM 0.83% | 100 nM -0.09% | 833.33 nM 0.89% | 10000 nM -0.3%

CN(C)CCCSC(=N)N [dimaprit]
inactive: 1 nM 0.47% | 8.33 nM 0.92% | 100 nM -0.82% | 833.33 nM -1.15% | 10000 nM 2.17%
